Screening results: PubChem BioAssay, National Center for Advancing Translational Sciences (NCATS)
This is a sample that favours compounds with a hit; in the whole collection about 2.8% have one here.
S16 F2sN tox = Cell viability qHTS assay in S16 Pmp22-F2sN cells | S16 Pmp22-F2sN Schwann cells viability, CellTiter-Glo, 24 h | actives 0.48% (n = 43,000) | AID 1508642, 2021 | Potency, µM (series often up to 57.5 µM), without a hit: at the top dose activity change, negative = cytotoxicity, hits mostly cytotoxic; note: potency is the fitted concentration of half-maximal effect; % is set by controls: 0 for no effect and ±100 for the full control effect; nearly all actives have a fitted effect of over 65% in size
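Seed 500-1,000 S16 Pmp22-F2sN cells per well in phenol-red-free DMEM with 10% heat-inactivated FBS; pin-add 23 nL compound; incubate 24 h at 37C; add CellTiter-Glo, wait 15 min protected from light; read luminescence.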
pS6 MEF inh = Acumen qHTS Assay for Inhibitors of the mTORC1 Signaling Pathway in MEF (Tsc2-/-, p53-/-) Cells: Sytravon. Tsc2-/- p53-/- MEF, phospho-rpS6 immunofluorescence/PI, 24 h. Potency, µM (titrated, usually from 38.3 µM), for inactives: top-dose activity change, negative = inhibition, most hits filed as inhibitors. actives 0.78% (n = 44,000);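 note: potency is the fitted concentration of half-maximal effect; plate controls were DMSO for no effect and rapamycin for full effect; nearly all actives have a fitted effect of over 50% in size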
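Read-out: phospho-S6 Alexa-488 intensity over PI intensity per well, scored as % active cells using thresholds from rapamycin (7.5 nM) and DMSO controls. Tsc2-/-, p53-/- MEFs exposed to compound for 24 h; PI cell count recorded as viability.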
PMP22 txn = Cell-based coincidence reporter assay to measure PMP22 gene transcription in S16 Pmp22-F2sN cells - Primary screen; Potency, µM (doses to about 57.5 µM), inactives show top-dose activity change, negative = inhibition, actives largely listed as inhibitors; AID 1508649, 2021; S16 Pmp22-F2sN Schwann cells (luciferase reporters placed in the Pmp22 gene), FLuc/NLuc coincidence luminescence, 24 h; actives 2% (n = 43,000); active = clear falling dose curves in both reporters; inconclusive = both reporters move, but less clearly or upward; inactive = either reporter flat; the % is the NLuc reporter signal; note: potency is the fitted concentration of half-maximal effect; % is set by controls: 0 for no effect and ±100 for the full control effect
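Schwann cells carrying the coincidence reporter were exposed to library compounds for 24 h at 37C, then lysed and read for FLuc and, after quenching, NLuc luminescence on a CCD imager.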
GALK inhibitor = qHTS Assay for Inhibitors of Human Galactokinase (GALK): NCGC Sytravon Library Screen; P51570; recombinant GALK, Kinase-Glo ATP luminescence, 1 h; Potency, µM (top dose mostly 57.5 µM), for the others: at the top dose activity, negative = inhibition, hits mostly inhibitors; 44,000 tested, under 10 active;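 note: plate controls were full GALK reaction for no effect and reaction lacking GALK for full effect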
Target sequence (P51570 whole entry, looked up): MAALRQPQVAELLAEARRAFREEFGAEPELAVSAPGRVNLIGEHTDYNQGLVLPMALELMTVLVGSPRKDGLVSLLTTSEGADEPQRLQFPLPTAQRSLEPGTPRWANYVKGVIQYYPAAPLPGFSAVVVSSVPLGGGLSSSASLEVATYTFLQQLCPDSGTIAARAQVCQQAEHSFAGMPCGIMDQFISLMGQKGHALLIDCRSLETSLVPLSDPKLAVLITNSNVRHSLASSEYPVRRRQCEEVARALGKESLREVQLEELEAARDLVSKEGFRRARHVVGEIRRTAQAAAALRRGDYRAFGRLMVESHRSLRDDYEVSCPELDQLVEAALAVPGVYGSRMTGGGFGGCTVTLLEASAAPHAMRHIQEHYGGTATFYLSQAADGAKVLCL
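Luminescent ATP-depletion readout (Kinase-Glo Plus, 10 min) after 1 h RT reaction of 5 nM GALK, 35 uM ATP, 100 uM galactose, pH 8.0 HEPES buffer. Decreased kinase activity scored as inhibition.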
TSG101-PTAP inh = qHTS Validation Assay for Inhibitors of HIV-1 Budding by Blocking the Interaction of PTAP/TSG101: Sytravon Library Screen. Fluorescence polarization, FITC-PTAP peptide/Tsg101, 20 min. 44,000 tested, under 10 active. Tumor susceptibility gene 101 protein (Homo sapiens), Q99816. Potency, µM (doses to about 115 µM), usual class: inhibitors; note: potency is the fitted concentration of half-maximal effect; 0% is about no effect
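Steps: Tsg101 binding domain (10 uM final) in HEPES pH 7.5/NaCl/Tween 20/EDTA/TCEP; add compound; add FITC-PTAP peptide (50 nM final); incubate 20 min r.t.; read polarization.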
Starred values were filed as active, the others as inactive; i = inactive; u = inconclusive. Unless noted, calls come from the whole dose curve; as a rule, active = well fitted curve in the direction sought with a large enough effect; inconclusive = small, poorly fitted or top-dose-only effect, or another doubt; inactive = no such curve, though single readings can be large; an effect the other way counts as inactive or inconclusive.

SMILES | S16 F2sN tox | pS6 MEF inh | PMP22 txn | GALK inhibitor | TSG101-PTAP inh
O=C(CCS(=O)(=O)c1nc(-c2cccs2)cc(C(F)(F)F)n1)Nc1cc(Br)ccc1O | 10µM* | u | u | 2% | i
COc1ccccc1CNC(=O)CCCCn1c(=O)c2ccccc2n(Cc2ccccc2F)c1=O | 3% | 0% | u | 0% | i
COc1ccc(NC(=O)Cn2nnc(C(=O)NCc3cccs3)c2N)cc1 | 4% | -5% | -4% | 1% | i
CCOc1ccccc1CNC(=O)CSc1n[nH]c(-c2ccccc2Cl)n1 | 1% | -19% | -11% | 2% | i
Cc1ccc(/C=C/c2onc(C)c2S(=O)(=O)N2CCC(C(=O)N3CCN(c4ccccc4F)CC3)CC2)cc1 | 9% | -4% | -17% | 4% | i
COc1cc(C(=O)N(CCCN(C)C)c2nc3c(OC)cccc3s2)cc(OC)c1OC | -1% | 18µM* | u | 3% | i
CC(=O)N1c2ccc(S(=O)(=O)NCC3CCC(C(=O)Nc4ccc(F)cc4)CC3)cc2CC1C (configuration not stated) | 14µM* | -8% | u | 0% | i
Cc1cccc(-n2ncc3c(Nc4c(C)cc(C)cc4C)ncnc32)c1 | -18% | u | -29% | 1% | i
Cc1cccc(-n2cnc3cc(C(=O)NC4CCCCCC4)ccc32)c1 | u | 9.3µM* | u | -1% | i
Cc1c(C(=O)N(C)c2cccc(C(F)(F)F)c2)sc2nc3n(c(=O)c12)CCCCC3 | -3% | -4% | u | 4% | 45µM*
CC(C)(C)c1ccc(S(=O)(=O)N2CCN(Cc3noc(CCC(=O)N4CCCCC4)n3)CC2)cc1 | -30% | -13% | u | 2% | i
Cn1c(=O)c2cc(C(=O)NCCCN3CCN(c4cccc(Cl)c4)CC3)sc2c2ccccc21 | -1% | -1% | -28% | 9% | i
COc1cccc(NC(=O)C2=C(C)C(=O)OC23CCN(C(C)=O)CC3)c1 | 9% | -1% | -1% | 2% | i
COc1ccc(/C=C(\C#N)c2nc(-c3cc4c(ccc5ccccc54)oc3=O)cs2)cc1O | u | 4% | 8.9µM* | -1% | i
Cc1ccc(-c2cn3c(n2)sc2cc(C(=O)NCCCN4CCCCCC4)ccc23)cc1 | u | 0% | u | 3% | i
Cc1ccc(-n2nc3c(N4CCC(C(=O)NCc5ccccc5Cl)CC4)nnc(C)c3c2C)cc1 | -4% | 0% | u | 3% | i
COc1ccc(-c2nc3ccccc3o2)cc1NC(=O)CSc1ccc(Cl)cc1 | 0% | 7% | u | 6% | i
COc1ccccc1C1C=C(c2ccc(Cl)cc2)Nc2nc(-c3ccc(Cl)cc3)nn21 (configuration not stated) | -16% | 12µM* | u | u | i
Cc1ccc(NS(=O)(=O)c2cc(-c3cnc(C4CC4)o3)ccc2C)cc1Cl | 14µM* | u | u | -2% | i
Cc1cc(C)cc(C(=O)Nc2nnc3n2CCS3)c1 | -25% | 0% | u | 1% | i
Cc1nnc(N2CCC(C(=O)NCCc3ccccc3Cl)CC2)c2nn(-c3ccccc3)c(C)c12 | 35µM* | -8% | u | 1% | i
CC(C)NC(=O)C1CCC(Cn2c(=O)c3sccc3n(CC(=O)Nc3ccccc3)c2=O)CC1 (configuration not stated) | 25µM* | 1% | u | 1% | i
Cc1cc(C)n(C(C)CC(=O)NCc2ccc(N(C)C)cc2)n1 (configuration not stated) | 8% | -23% | -4% | 0% | i
COc1ccc(CC(=O)Nc2sc3c(c2C(=O)Nc2ccccc2)CCCCC3)cc1 | u | 4.6µM* | u | -2% | i
COc1cccc(CNC(=O)C(CC(C)C)NS(=O)(=O)c2ccc3c(c2)oc(=O)n3C)c1 (configuration not stated) | -21% | 2% | -1% | -3% | i
SMILES | S16 F2sN tox | pS6 MEF inh | PMP22 txn | GALK inhibitor | TSG101-PTAP inh
O=S(=O)(NCC(c1cccs1)S(=O)(=O)c1ccccc1)c1ccc(F)cc1 (configuration not stated) | 20µM* | -2% | u | -7% | i
Cc1cccc(CS(=O)(=O)c2ncc(Cl)c(C(=O)Nc3nnc(C(C)C)s3)n2)c1 | u | 16µM* | 9.6µM* | u | i
CCN(CCN(C)C)C(=O)C1CCN(S(=O)(=O)c2c(C)noc2/C=C/c2ccccc2F)CC1 | u | 18µM* | u | 0% | i
CCOc1ccccc1NC(=O)c1nc(S(=O)(=O)Cc2cccc(C)c2)ncc1Cl | 3.2µM* | u | 1.7µM* | -3% | i
COc1ccc(CNC(=O)c2ccc3nc(C(C)C)oc3c2)cc1OC | 28µM* | 0% | u | -1% | i
CC(=O)c1ccc(NS(=O)(=O)c2cc(-c3cnc(C4CC4)o3)ccc2C)cc1 | u | -19% | u | 1% | i
Cc1cccc(-c2nnn3c2nc(NCCc2ccc(S(N)(=O)=O)cc2)c2ccccc23)c1 | 15% | -1% | -31% | 0% | i
COc1ccc(-c2nc3ccccc3o2)cc1NC(=O)C(C)Oc1ccc(Cl)cc1Cl (configuration not stated) | 0% | -17% | 14µM* | 10% | i
COc1cc(C(=O)NC(c2ccc(Cl)cc2)c2cc(Cl)c3cccnc3c2O)cc(OC)c1OC (configuration not stated) | 3.2µM* | 0% | u | -5% | i
CCOc1ccc(S(=O)(=O)N(C(C)=O)c2ccc3oc(C)c(C(=O)OC)c3c2)cc1 | u | 6.6µM* | 5.4µM* | 0% | i
Cc1ccc(CS(=O)(=O)c2ncc(Cl)c(C(=O)Nc3nnc(C(C)C)s3)n2)cc1 | u | 15µM* | 8.9µM* | 0% | i
COc1ccc(NC(=O)c2oc3ccccc3c2NC(=O)c2cccc(F)c2)c(OC)c1 | 19% | 6% | u | 6% | i
O=C(Nc1nc2c(Cl)cccc2s1)c1ccc(S(=O)(=O)N2CCc3ccccc32)cc1 | u | -16% | -25% | 2% | i
COc1ccc(-c2nc3cc(NC(=O)Cc4ccc(Cl)cc4)ccc3o2)cc1OC | 7% | 4.1µM* | u | -2% | i
